Assay outcomes as filed in PubChem BioAssay.
RGS16-Gao HTS – RGS16-Galphao interaction regulator (human); 0.38% of 220,000 active; O15492+P09471; binding response (% of control), % at 10 µM; bead-based flow cytometry RGS16-Galphao binding, fluorescence; actives lie on both sides;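 also: Galphao activated by GDP with aluminum fluoride before binding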
Target sequence (O15492 whole entry, looked up): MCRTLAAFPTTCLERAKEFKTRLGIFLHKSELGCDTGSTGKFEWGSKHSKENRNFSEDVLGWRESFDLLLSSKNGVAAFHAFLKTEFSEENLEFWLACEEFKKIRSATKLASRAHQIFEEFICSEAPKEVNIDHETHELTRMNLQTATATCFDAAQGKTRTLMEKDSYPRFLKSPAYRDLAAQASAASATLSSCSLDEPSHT
Target sequence (P09471 whole entry, looked up): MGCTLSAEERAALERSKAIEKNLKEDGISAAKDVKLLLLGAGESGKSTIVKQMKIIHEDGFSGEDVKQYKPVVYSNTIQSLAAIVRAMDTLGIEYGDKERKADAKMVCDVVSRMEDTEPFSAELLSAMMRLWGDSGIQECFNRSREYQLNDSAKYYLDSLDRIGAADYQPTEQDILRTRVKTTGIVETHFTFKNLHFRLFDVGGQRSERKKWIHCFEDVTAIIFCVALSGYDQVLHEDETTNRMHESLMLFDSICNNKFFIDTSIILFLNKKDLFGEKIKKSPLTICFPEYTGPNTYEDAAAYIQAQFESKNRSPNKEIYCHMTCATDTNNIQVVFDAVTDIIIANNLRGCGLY
RGS7-Gao reg – regulators of human RGS7-Galphao interaction | Multiplexed bead flow cytometry, RGS7-Galphao binding; actives lie on both sides | AID 1439 | P09471 | 0.35% of 220,000 active | binding response (% of control), % at 10 µM; in the data active = binding response below about 49% or above about 150%; inconclusive = no clear call, values can overlap the other calls; inactive = in between;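 also: fluorescent Galphao held in activated GDP-AlF4 state binding bead-coupled RGS7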
Target sequence (P09471 whole entry, looked up): as above
RGS4-Gao reg – human RGS4-Galphao interaction regulation | Multiplexed bead flow cytometry, RGS4-Galphao binding; actives lie on both sides | binding response (% of control), % at 10 µM | 0.33% of 220,000 active | AID 1415; in the data active = binding response below about 49% or above about 150%; inactive = in between;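 also: fluorescent Galphao activated with aluminum fluoride binding bead-coupled RGS4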
RGS8-Gao – human RGS8-Galphao interaction regulation | multiplexed bead flow cytometry, RGS8-Galphao binding; actives lie on both sides | response (percent of control binding), % at 10 µM | 0.34% of 220,000 active | AID 1423; in the data active = response below about 60% or above about 140%; inactive = in between;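 also: Galphao activated as the GDP aluminium fluoride complex binding bead-coupled RGS8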
Avidin fluor – compound fluoresces at 488/530 nm on avidin beads; 0.38% of 220,000 active; AID 1775; compound fluorescence 488/530 nm, flow cytometry; hits give high values; fluorescence (KMESF) at 10 µM; in the data active = fluorescence above about 47
GSH fluor – GSH bead compound fluorescence profile. fluorescence (KMESF) at 10 µM. 0.25% of 190,000 active. GSH beads flow cytometry, compound fluorescence 488/530 nm; hits give high values; in the data active = fluorescence above about 89;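 also: glutathione beads carrying GST-tagged Bcl family fusion proteins plus one bare bead set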
RGS4-Gao HTS – RGS4-Galphao interaction regulator (human); RGS4–Galpha-o binding response, % at 10 µM; 99% of 1,600 active; shares compounds with RGS16-Gao HTS; multiplexed bead flow cytometry, RGS–Galpha-o binding;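 also: fluorescently labeled Galpha-o bound to GDP with aluminium fluoride binding biotinylated RGS beads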
Avidin counter – counter-screen: compounds disrupting biotin binding to avidin beads; 1,700 tested, under 10 active; shares compounds with RGS16-Gao HTS; inhibition, % at 10 µM; streptavidin beads, fluorescein-biotin binding, flow cytometry; AID 1783;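 active = inhibition above 50%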;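 also: median green fluorescence of gated singlet beads compared with DMSO control wells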
RGS8-Gao single – RGS8-Galphao interaction regulation, single point confirmation | shares compounds with RGS16-Gao HTS | bead-based flow cytometry RGS8-Galphao binding, fluorescence; actives lie on both sides | binding response (% of control), % at 10 µM | 3% of 1,700 active | AID 1836; in the data active = binding response below about 72% or above about 130%; inactive = in between;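 also: Galphao activated as GDP AlF4 complex before binding bead RGS8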
RGS7-Gao confirm – RGS7-Galphao interaction regulation, single point confirmation; shares compounds with RGS16-Gao HTS; bead-based flow cytometry RGS7-Galphao binding; actives lie on both sides; response (percent of control binding), % at 10 µM; 7.8% of 1,700 active; in the data active = response below about 75% or above about 130%; inactive = in between;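 also: fluorescent Galphao activated with GDP and aluminum fluoride binding bead-coupled RGS7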
RGS16-Gao conf – RGS16-Galphao interaction regulation, single point confirmation; 4% of 1,700 active; response (% of control binding), % at 10 µM; bead-based flow cytometry, RGS16-Galphao binding; actives lie on both sides; shares compounds with RGS16-Gao HTS; in the data active = response below about 74% or above about 130%; inactive = in between;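 also: Galphao activated as the GDP aluminium fluoride complex binding bead-coupled RGS16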
RGS4-Gao single – confirmation of regulators of human RGS4-Galphao interaction; 4% of 1,700 active; shares compounds with RGS16-Gao HTS; binding response (% of control), % at 10 µM; RGS4-Galphao binding, multiplexed bead flow cytometry; actives lie on both sides; in the data active = binding response below about 74% or above about 130%; inactive = in between
RGS19-Gao single – confirmation of regulators of human RGS19-Galphao interaction; shares compounds with RGS16-Gao HTS; response (percent of control binding), % at 10 µM; 5% of 1,700 active; bead-based flow cytometry RGS19-Galphao binding; actives lie on both sides; in the data active = response below about 50% or above about 160%; inactive = in between
Of the large screens only hits and unclear results are named; the others gave an inactive call (follow-up assays come after a bar, where shown); [ ] = remark or other dose. Sampled rows, rich in hits. Any-hit rate of the full collection: about 1.2%. Unless noted, no rule for the calls is given here.

c1ccc2c(c1)OCCOCCOc1ccccc1OCCOCCO2	RGS7-Gao reg 190.7[activator], RGS4-Gao reg 187.0[activator], RGS8-Gao 145.4[activator] | Avidin counter inactive | RGS8-Gao single inactive | RGS7-Gao confirm inactive | RGS16-Gao conf inactive | RGS4-Gao single inactive | RGS19-Gao single inactive
Cn1cc(C(=O)N2CCc3ccccc32)cn1	none
O=C(CCC1CCCN(C(=O)c2cncs2)C1)NCc1ccc(F)c(F)c1 (stereo unspecified)	RGS7-Gao reg 231[activator], Avidin fluor 220 | RGS4-Gao HTS 109 | Avidin counter inactive | RGS8-Gao single inactive | RGS7-Gao confirm inactive | RGS16-Gao conf inactive | RGS4-Gao single inactive | RGS19-Gao single inactive
CCNc1nn2ccccc2c1/C=C(\C#N)C(=O)OCC	RGS7-Gao reg inconclusive (no result: GSH fluor)
C=C(C)CC(NCCc1ccccc1)c1ccco1 (stereo unspecified)	RGS4-Gao reg 156[activator] | Avidin counter inactive | RGS8-Gao single inactive | RGS7-Gao confirm inactive | RGS16-Gao conf inactive | RGS4-Gao single inactive | RGS19-Gao single inactive
C=CCN(C(=O)Nc1ccc(F)cc1)C1CC(=O)N(c2ccc(OC)cc2)C1=O (stereo unspecified)	RGS8-Gao 158[activator] | RGS4-Gao HTS 134 | Avidin counter inactive | RGS8-Gao single inactive | RGS7-Gao confirm inactive | RGS16-Gao conf inactive | RGS4-Gao single inactive | RGS19-Gao single inactive
CCn1c(SCC(=O)Nc2nnc(C)s2)nnc1-c1ccncc1	none (no result: RGS16-Gao HTS, RGS7-Gao reg, RGS4-Gao reg, RGS8-Gao, Avidin fluor) | Avidin counter inactive | RGS8-Gao single inactive | RGS7-Gao confirm inactive | RGS16-Gao conf inactive | RGS4-Gao single inactive | RGS19-Gao single inactive
CCc1ccccc1NC(=O)c1ccc([N+](=O)[O-])s1	none
CC(NCc1ccccc1)c1ccccc1O (stereo unspecified)	RGS7-Gao reg inconclusive (no result: GSH fluor)
Cc1nnc(NC(=O)CSc2nnc(Cc3ccccc3)n2Cc2ccccc2)s1	none (no result: RGS16-Gao HTS, Avidin fluor) | Avidin counter inactive | RGS8-Gao single inactive | RGS7-Gao confirm 45 | RGS16-Gao conf inactive | RGS4-Gao single 59 | RGS19-Gao single 46
CCOCCCNC(=S)Nc1ccc(S(N)(=O)=O)cc1	none
CN(C)c1ccc(C2NCCS2)cc1 (stereo unspecified)	RGS16-Gao HTS 21, RGS7-Gao reg 27, RGS4-Gao reg 15, RGS8-Gao 47
Cc1cc(NC(=O)C(=O)c2cn(C)c3ccccc23)no1	RGS7-Gao reg 165[activator], Avidin fluor 62 | RGS4-Gao HTS 110 | Avidin counter inactive | RGS8-Gao single inactive | RGS7-Gao confirm inactive | RGS16-Gao conf inactive | RGS4-Gao single inactive | RGS19-Gao single inactive
Cc1noc(C)c1CSc1ncnc2sc(C)c(C)c12	none (no result: RGS16-Gao HTS, RGS7-Gao reg, Avidin fluor) | Avidin counter inactive | RGS8-Gao single inactive | RGS7-Gao confirm inactive | RGS16-Gao conf inactive | RGS4-Gao single inactive | RGS19-Gao single inactive
Cc1ccc(C)c(NC(=O)CSc2nnc(-c3ccccc3)n2N)c1	RGS8-Gao 141[activator] | RGS4-Gao HTS 119 | Avidin counter inactive | RGS8-Gao single inactive | RGS7-Gao confirm inactive | RGS16-Gao conf inactive | RGS4-Gao single inactive | RGS19-Gao single inactive
COC(=O)C1=C(C)N(c2ccccc2)C(=S)NC1c1ccccc1C(F)(F)F (stereo unspecified)	none
CC(=O)Nc1ccc2c(c1)OCCOCCOc1cc(NC(C)=O)ccc1OCCO2	RGS7-Gao reg inconclusive (no result: GSH fluor)
CC1=CC(C)(C)Nc2ccccc21	RGS16-Gao HTS 13 | RGS4-Gao HTS 77 | Avidin counter inactive | RGS8-Gao single inactive | RGS7-Gao confirm inactive | RGS16-Gao conf inactive | RGS4-Gao single inactive | RGS19-Gao single inactive
CCc1c(O)c(/C(C)=N\O)c(=O)n(-c2ccccc2)c1-c1ccccc1	RGS16-Gao HTS 271[activator] | RGS4-Gao HTS 111 | Avidin counter inactive | RGS8-Gao single inactive | RGS7-Gao confirm inactive | RGS16-Gao conf inactive | RGS4-Gao single inactive | RGS19-Gao single inactive
COc1ccc(/C=C/C(=O)c2ccc3c4c(cccc24)CC3)cc1OC	none
CC(=O)c1cc(C#N)c(SCC(=O)OC(C)C)nc1C	none
COc1ccc(CC2CCOC2=O)cc1 (stereo unspecified)	RGS16-Gao HTS -31 | RGS4-Gao HTS 94 | Avidin counter inactive | RGS8-Gao single inactive | RGS7-Gao confirm inactive | RGS16-Gao conf inactive | RGS4-Gao single inactive | RGS19-Gao single inactive
O=C(NCCc1ccccc1)c1ccco1	none
Cc1cc(S(=O)(=O)Nc2cc(C)c(O)c(C)c2)c(C)s1	none (no result: RGS16-Gao HTS, RGS7-Gao reg, RGS4-Gao reg, RGS8-Gao, Avidin fluor) | Avidin counter inactive | RGS8-Gao single inactive | RGS7-Gao confirm inactive | RGS16-Gao conf inactive | RGS4-Gao single inactive | RGS19-Gao single inactive
Cc1cc(C)cc(OCC(=O)OCC(=O)Nc2ccc(Cl)cn2)c1	none
COc1cccc(NC(=O)CSc2ncnc3c2cnn3Cc2ccccc2)c1	none
O=C(C[n+]1cccc(/C=N/O)c1)N1CCCc2ccccc21	none
CN(C)c1ncc(C2=C(Cl)C(=O)C(N3CCCC3)=C(Cl)C2=O)s1	RGS7-Gao reg 41, RGS8-Gao 47 | RGS4-Gao HTS 67 | Avidin counter inactive | RGS8-Gao single 41 | RGS7-Gao confirm 22 | RGS16-Gao conf 35 | RGS4-Gao single 72 | RGS19-Gao single -9.7
Cn1nc(C(F)(F)F)c(-c2ccc(F)cc2)c1NC(=O)c1ccco1	RGS16-Gao HTS 176.2[activator], RGS7-Gao reg inconclusive, RGS4-Gao reg 187.9[activator], Avidin fluor 61 (no result: GSH fluor) | Avidin counter inactive | RGS8-Gao single inactive | RGS7-Gao confirm 74.0 | RGS16-Gao conf inactive | RGS4-Gao single inactive | RGS19-Gao single inactive
N#Cc1cnc(N)c(Br)c1	none
Clc1ccc(CONc2ncnc3nonc23)c(Cl)c1	none
